# Results: PubChem BioAssay (EPA / NIEHS)
# Records with an inconclusive call do not appear. The source made the active and inactive calls. How the source made its calls, unless noted: active means hit-call score of the fitted dose curve at least 0.9, where 1 is the maximum; inactive means score below 0.9.
# Tests used:
# [1] = CCTE_Simmons_MITO_max_resp_rate: CCTE's HepG2 Seahorse XF Respirometric Screening Assay at Maximal Respiratory State [uncoupled], Simmons Lab (AID 2284002); details: actives raise or lower the signal
# Summary of the method: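 Maximal respiration in HepG2 cells is recorded as OCR by Seahorse XF following FCCP injection. Compounds span 125 nM–100 uM final; activity is called in either direction against DMSO.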
# [2] = CCTE_Simmons_MITO_inhib_resp_rate: CCTE's HepG2 Seahorse XF Respirometric Screening Assay at Inhibited Respiratory State [full ETC block], Simmons Lab (AID 2284006); details: actives raise or lower the signal
# Summary of the method: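 HepG2 cells on Seahorse XF96; oxygen consumption measured after test compound, then FCCP, then rotenone/antimycin A injections over 72 min. Test chemicals at 7 concentrations, 125 nM–100 uM final. OCR fitted bidirectionally versus DMSO.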
# [3] = CCTE_Simmons_MITO_viability: CellTiter-Glo Viability Assessment for CCTE's HepG2 Seahorse XF Respirometric Screening Assay [post-hoc], Simmons Lab (AID 2284007; active means hit-call score of the fitted dose curve at least 0.9, where 1 is the maximum)
# Summary of the method: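 HepG2 cells from the Seahorse XF respirometry run were exposed 90 min to a 7-point series, 125 nM–100 uM final, DMSO vehicle; ATP content then read by luciferase luminescence. Three biological replicates, technical singles; loss of signal fitted versus DMSO.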
# [4] = CCTE_Shafer_MEA_acute_spike_number: CCTE's Neural Acute Assay for Total Number of Spikes, Shafer Lab (AID 2284008);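 on AC50: curve fitted for decrease in spike count so AC50 reflects inhibitors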
# Summary of the method: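 Cortical neurons from rat, matured to DIV 13 or 15 on microelectrode arrays, are recorded at 37 C before and during 40-min exposure to 0.03-40 uM compound. Wells need >/= 10 active electrodes.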
# [5] = CCTE_Shafer_MEA_acute_firing_rate_mean: CCTE's Neural Acute Assay for Mean Firing Rate, Shafer Lab (AID 2284009);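 further: analyzed for loss of signal so actives lower firing rate relative to DMSO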
# Summary of the method: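 Rat primary cortical neurons on 48-well MEA plates, dosed at 0.03-40 uM on DIV 13 or 15; 40 min spontaneous activity recorded at 37 C before and after compound. Spike rate per electrode averaged per well, expressed as percent change from baseline.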
# [6] = CCTE_Harrill_HTTr_Viability_MCF7: CCTE's 6-hour Cell Viability Assessment for the High-Throughput Transcriptomics (HTTr) Platform, in MCF-7 cells cultured in DMEM + 10% fetal bovine serum, Harrill Lab (AID 2284010)
# Summary of the method: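 Membrane integrity was scored by high-content imaging of propidium iodide dye exclusion after a 6 h exposure across an eight-point dilution series. Data were fitted bidirectionally relative to DMSO as negative control and baseline.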
# [7] = CCTE_Harrill_HTTr_Apoptosis_MCF7: CCTE's 6-hour Apoptosis Assessment for the High-Throughput Transcriptomics (HTTr) Platform, in MCF-7 cells cultured in DMEM + 10% fetal bovine serum, Harrill Lab (AID 2284011)
# Summary of the method: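 Cells are dosed with test chemicals at eight concentrations and imaged 6 hours later for caspase-3/7 activity using a green fluorogenic detection reagent. Activity is fitted in both directions against DMSO controls.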
# [8] = CCTE_Harrill_HTTr_CellCount_MCF7: CCTE's Cell Proliferation Assessment for the High-Throughput Transcriptomics (HTTr) Platform, Harrill Lab (AID 2284012; active means hit-call score of the fitted dose curve at least 0.9, where 1 is the maximum;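 further: cells exposed to compound for six hours; intended direction is loss of nuclei count meaning fewer cells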)
# Summary of the method: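 MCF-7 cells were exposed for 6 h to an eight-point dilution series; Hoechst-labeled nuclei were counted by high content imaging. Curves were fitted bidirectionally against DMSO as negative control and baseline, with signal loss indicating reduced cell count.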
# [9] = CCTE_Shafer_MEA_acute_burst_number: CCTE's Neural Acute Assay for Single-Electrode Bursts, Shafer Lab (AID 2284013)
# Summary of the method: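 Primary rat cortical neurons on 16-electrode MEA wells, treated on DIV 13 or 15 with compound at 0.03-40 uM. Single-electrode burst count from 40-min recordings at 37 C before and after exposure; percent change from baseline per well, DMSO negative control.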
# [10] = CCTE_Shafer_MEA_acute_burst_duration_mean: CCTE's Neural Acute Assay for Mean Burst Duration, Shafer Lab (AID 2284014);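 further: hits are decreases in mean burst duration relative to DMSO controls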
# Summary of the method: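 Rat primary cortical neurons on 48-well MEA, treated at DIV 13 or 15 with 0.03-40 uM in at least 3 wells. Value is percent change in mean burst duration, comparing 40 min recordings at 37 C before and during exposure.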
# [11] = CCTE_Shafer_MEA_acute_interburst_interval_mean: CCTE's Neural Acute Assay for Mean Interburst Interval, Shafer Lab (AID 2284016);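 further: percent change of mean interburst interval versus each well's own pre-dose baseline; curves fitted for decrease in interburst interval relative to DMSO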
# Summary of the method: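 Percent change in mean single-electrode interburst interval was calculated per well from 40 min recordings before and after compound (0.03-40 uM). Recordings were made at 37 C on rat cortical cultures at DIV 13 or 15, with spikes detected at 8x rms threshold.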
# [12] = CCTE_Shafer_MEA_acute_burst_percentage_mean: CCTE's Neural Acute Assay for Percentage of Spikes in a Burst, Shafer Lab (AID 2284017);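 on AC50: curve fitted for loss of signal so potency reflects decreased burst percentage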
# Summary of the method: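 Well-level mean burst percentage from a 40-min recording after compound (0.03-40 uM) expressed as percent change from a 40-min baseline at 37C. Cultures: primary rat cortical neurons on MEA, dosed on DIV 13 or 15; fitted downward relative to DMSO.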
# [13] = CCTE_Shafer_MEA_acute_burst_percentage_std: CCTE's Neural Acute Assay for Standard Deviation of Burst Percentage, Shafer Lab (AID 2284018);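 further: fitted in the negative direction so actives lower burst percentage SD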
# Summary of the method: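 Rat primary cortical neurons on 48-well MEAs, DIV 13 or 15, 37 C. 40-min baseline then 40-min recording with compound (0.03-40 uM); well-level SD of per-electrode burst spike percentage, expressed as percent change from baseline.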
# [14] = CCTE_Shafer_MEA_acute_per_network_burst_spike_number_std: CCTE's Neural Acute Assay for Standard Deviation of Number of Spikes in a Network Burst, Shafer Lab (AID 2284020);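 further: fitted for decrease in spike-number SD versus DMSO so actives lower it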
# Summary of the method: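 Rat primary cortical neurons on 48-well MEA (16 electrodes/well), treated DIV 13 or 15 at 0.03-40 uM, ≥3 wells per compound. 40 min recordings at 37 C before and after dosing; value is percent change in network-burst spike-number SD, negative direction vs DMSO.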
# [15] = CCTE_Shafer_MEA_acute_per_network_burst_electrodes_number_mean: CCTE's Neural Acute Assay for Mean Number of Electrodes in a Network Burst, Shafer Lab (AID 2284021);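 further: curves fitted for decreases only so hits reduce electrodes per burst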
# Summary of the method: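 Cultures of rat cortex neurons were exposed on DIV 13 or 15 to compounds at 0.03-40 uM in at least three wells each. Activity over 40 min before and 40 min after exposure at 37 C gave the percent change in electrodes per network burst.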
# [16] = CCTE_Shafer_MEA_acute_network_burst_percentage: CCTE's Neural Acute Assay for Percentage of Network Bursts, Shafer Lab (AID 2284022);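 further: curves fitted for loss so actives lower network burst percentage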
# Summary of the method: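 Cortical neurons from rat were grown over microelectrode arrays and used on day 13 or 15 in vitro. Wells with at least 10 active electrodes received test chemical at 0.03-40 uM. Activity during 40 min of exposure was compared with the preceding 40-min baseline.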
# [17] = CCTE_Shafer_MEA_acute_cross_correlation_HWHM: CCTE's Neural Acute Assay for Cross Correlation at Half Width at Half Maximum, Shafer Lab (AID 2284026);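 further: percent change per well from pre-dose baseline in spike cross-correlogram half width; hits are a decrease in cross-correlogram half width relative to DMSO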;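 on outcome: spontaneous network firing of rat primary cortical neurons on multiwell microelectrode arrays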
# Summary of the method: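 Primary cortex (rat), MEA, DIV 13/15; compound 0.03-40 uM; 40 min pre + 40 min post at 37 C; spike threshold 8x rms; wells need ≥10 active electrodes; endpoint = % change in cross-correlogram HWHM vs baseline, DMSO negative control.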
# [18] = CCTE_Shafer_MEA_acute_synchrony_index: CCTE's Neural Acute Assay for Synchrony, Shafer Lab (AID 2284027);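 further: network synchrony index of spontaneous spiking in primary rat cortical neurons on MEAs; fitted for loss of signal so actives lower synchrony relative to DMSO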
# Summary of the method: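 Primary rat cortical neurons on 16-electrode MEA wells were recorded 40 min at baseline (DIV 13 or 15) and 40 min after compound (0.03-40 uM) at 37 C. Synchrony index (0-1) expressed as percent change from baseline, versus DMSO.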
# [19] = molecular target: Ratio of Nucleoli Translocation and Cytoplasm, AR (gene 367) (UniProt P10275); assay: UPITT_HCI_U2OS_AR_TIF2_Nucleoli_Cytoplasm_Ratio_Agonist: University of Pittsburgh U2OS Androgen Receptor-Transcriptional Intermediary Factor 2 (AR-TIF2) Agonism High Content Imaging Assay for Ratio of Nucleoli Translocation and Cytoplasm (AID 2284000; active means hit-call score of the fitted dose curve at least 0.9, where 1 is the maximum;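 further: hits raise the red nucleolar to cytoplasm ratio above vehicle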)
# Summary of the method: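 U2OS cells expressing RFP-tagged human AR and GFP-tagged TIF2; high-content imaging ratio of nucleolar to cytoplasmic red fluorescence, fitted as gain of signal vs DMSO. Single point at 20 uM final (0.2% DMSO); concentration-response 0.195-50 uM final (0.5% DMSO).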
# Sequence of Ratio of Nucleoli Translocation and Cytoplasm, AR (gene 367) (P10275 whole entry, looked up): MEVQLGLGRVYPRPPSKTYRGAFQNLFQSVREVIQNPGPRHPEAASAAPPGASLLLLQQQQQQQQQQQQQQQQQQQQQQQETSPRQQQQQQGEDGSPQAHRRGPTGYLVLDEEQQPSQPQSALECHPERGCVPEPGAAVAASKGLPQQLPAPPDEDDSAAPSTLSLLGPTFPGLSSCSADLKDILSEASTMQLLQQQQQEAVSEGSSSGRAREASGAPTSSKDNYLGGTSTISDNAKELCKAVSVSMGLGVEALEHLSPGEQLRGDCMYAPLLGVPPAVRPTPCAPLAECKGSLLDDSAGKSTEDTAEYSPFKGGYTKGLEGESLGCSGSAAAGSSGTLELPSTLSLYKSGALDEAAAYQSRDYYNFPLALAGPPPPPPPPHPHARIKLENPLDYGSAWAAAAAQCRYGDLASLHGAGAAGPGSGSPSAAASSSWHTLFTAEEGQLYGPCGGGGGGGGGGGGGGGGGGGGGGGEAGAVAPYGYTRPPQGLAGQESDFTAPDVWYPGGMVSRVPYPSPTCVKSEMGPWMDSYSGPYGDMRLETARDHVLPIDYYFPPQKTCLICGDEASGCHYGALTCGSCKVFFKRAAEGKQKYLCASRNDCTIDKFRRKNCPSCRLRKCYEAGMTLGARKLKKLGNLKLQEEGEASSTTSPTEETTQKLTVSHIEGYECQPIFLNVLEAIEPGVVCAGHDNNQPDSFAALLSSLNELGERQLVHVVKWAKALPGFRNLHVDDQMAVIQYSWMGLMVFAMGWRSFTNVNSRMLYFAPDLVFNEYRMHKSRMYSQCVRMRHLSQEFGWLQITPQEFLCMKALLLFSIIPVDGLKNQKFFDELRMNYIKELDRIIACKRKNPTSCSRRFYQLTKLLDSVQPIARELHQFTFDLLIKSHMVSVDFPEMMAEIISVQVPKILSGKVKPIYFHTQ
structure (smiles),measurement,setting,value
Cc1[nH]cnc1C[C@H]1CCc2c(C)c3ccccc3n2C1=O,outcome,[1],inactive
same,outcome,[2],inactive
same,outcome,[3],inactive
same,AC50,[4],4.12 µM (active)
same,AC50,[5],4.13 µM (active)
same,outcome,[6],inactive
same,outcome,[7],inactive
same,outcome,[8],inactive
same,outcome,[9],inactive
same,outcome,[10],inactive
same,outcome,[11],inactive
same,AC50,[12],9 µM (active)
same,outcome,[13],inactive
same,outcome,[14],inactive
same,AC50,[15],17.8 µM (active)
same,AC50,[16],24.2 µM (active)
same,AC50,[17],30.7 µM (active)
same,AC50,[18],8.89 µM (active)
Cc1c(-c2cccnc2)c2ccccc2n1CCCCC(=O)O,outcome,[1],inactive
same,outcome,[2],inactive
same,outcome,[3],inactive
same,outcome,[6],inactive
same,outcome,[7],inactive
same,outcome,[8],inactive
COc1ccc2sc(C(=O)Nc3nnn[nH]3)c(OC(C)C)c2c1,outcome,[1],inactive
same,outcome,[2],inactive
same,outcome,[4],inactive
same,outcome,[5],inactive
same,outcome,[6],inactive
same,outcome,[7],inactive
same,outcome,[8],inactive
same,outcome,[9],inactive
same,outcome,[10],inactive
same,outcome,[11],inactive
same,outcome,[12],inactive
same,outcome,[13],inactive
same,outcome,[14],inactive
same,outcome,[15],inactive
same,outcome,[16],inactive
same,outcome,[17],inactive
same,outcome,[18],inactive
C1N2CN3CN1CN(C2)C3,outcome,[19],inactive
same,outcome,[6],inactive
same,outcome,[7],inactive
COc1cccc(-c2ccc(/C=C\CN3CCCCCC3)cc2Cl)c1,AC50,[1],65.8 µM (active)
same,outcome,[2],inactive
same,AC50,[4],3.65 µM (active)
same,AC50,[5],3.65 µM (active)
same,outcome,[6],inactive
same,outcome,[7],inactive
same,outcome,[8],inactive
same,outcome,[9],inactive
same,outcome,[10],inactive
same,outcome,[11],inactive
same,AC50,[12],1.34 µM (active)
same,outcome,[13],inactive
same,outcome,[14],inactive
same,outcome,[15],inactive
same,outcome,[16],inactive
same,outcome,[17],inactive
same,outcome,[18],inactive
COc1ccc(/C=C/S(=O)(=O)NC(=O)c2ccc(C)cc2Cl)cc1,AC50,[1],15.2 µM (active)
same,outcome,[2],inactive
same,outcome,[6],inactive
same,outcome,[7],inactive
